# From article PMC7862700, “An all-to-all approach to the identification of sequence-specific readers for epigenetic DNA modifications on cytosine”
# Experiments:
# Assay in all cases: DAPPL (digital affinity profiling via proximity ligation, sequencing); 10 mM Tris-HCl pH 7.5, 50 mM NaCl, 1 mM DTT, 4% glycerol, room temperature, 30 min; GST-TFs on glutathione beads, 16-mer random dsDNA library, 0.1% formaldehyde crosslink after washing; high values mean tight binding
# Conditions in all cases: protein: recombinant; tags: N-terminal GST; dsDNA, one strand shown
# FLI1 = molecular target: T1, FLI1 (Homo sapiens, UniProt Q01543 1-452)
# T1 sequence: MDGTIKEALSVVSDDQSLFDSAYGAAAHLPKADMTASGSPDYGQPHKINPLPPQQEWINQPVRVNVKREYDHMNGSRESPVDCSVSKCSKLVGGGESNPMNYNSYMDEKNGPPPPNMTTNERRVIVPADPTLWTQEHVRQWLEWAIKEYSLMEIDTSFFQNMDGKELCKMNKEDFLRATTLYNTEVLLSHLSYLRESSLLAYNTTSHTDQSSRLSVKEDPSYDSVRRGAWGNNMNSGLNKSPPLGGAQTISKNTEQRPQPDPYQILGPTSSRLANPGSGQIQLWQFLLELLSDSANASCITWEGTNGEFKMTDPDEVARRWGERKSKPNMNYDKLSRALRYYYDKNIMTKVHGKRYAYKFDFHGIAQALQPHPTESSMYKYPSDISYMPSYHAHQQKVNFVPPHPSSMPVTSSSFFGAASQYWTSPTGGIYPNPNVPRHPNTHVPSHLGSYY
# Summary of the method: (§1)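 Each value of binding signal is a hexamer's read frequency for a factor divided by the same hexamer's frequency in the tag-only sample. Barcoded, bead-captured GST fusions of human transcription factors made in yeast were pooled with that sample and incubated with 200 nmole of a random double-stranded 16-mer DNA library in Tris/NaCl/DTT/glycerol buffer at room temperature for 30 min. Washing, 0.1% formaldehyde crosslinking, proximity ligation, PCR and Illumina NextSeq500 sequencing followed.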
# ELK1 = molecular target: T2, ELK1 (Homo sapiens, UniProt P19419 1-428)
# T2 sequence: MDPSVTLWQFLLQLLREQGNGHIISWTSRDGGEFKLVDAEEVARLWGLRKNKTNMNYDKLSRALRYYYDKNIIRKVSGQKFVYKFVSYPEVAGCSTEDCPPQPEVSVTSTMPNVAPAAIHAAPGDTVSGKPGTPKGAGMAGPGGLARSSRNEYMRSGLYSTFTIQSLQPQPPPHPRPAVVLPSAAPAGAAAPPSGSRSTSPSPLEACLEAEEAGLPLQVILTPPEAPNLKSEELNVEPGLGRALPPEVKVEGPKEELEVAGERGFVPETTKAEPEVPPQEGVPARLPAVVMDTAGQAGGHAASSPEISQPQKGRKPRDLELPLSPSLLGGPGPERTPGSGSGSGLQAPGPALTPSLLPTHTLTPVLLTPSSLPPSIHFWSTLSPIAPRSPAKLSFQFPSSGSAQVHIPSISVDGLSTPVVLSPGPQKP
# Summary of the method: as §1
# GABPA = molecular target: T3, GABPA (Homo sapiens, UniProt Q06546 1-454)
# T3 sequence: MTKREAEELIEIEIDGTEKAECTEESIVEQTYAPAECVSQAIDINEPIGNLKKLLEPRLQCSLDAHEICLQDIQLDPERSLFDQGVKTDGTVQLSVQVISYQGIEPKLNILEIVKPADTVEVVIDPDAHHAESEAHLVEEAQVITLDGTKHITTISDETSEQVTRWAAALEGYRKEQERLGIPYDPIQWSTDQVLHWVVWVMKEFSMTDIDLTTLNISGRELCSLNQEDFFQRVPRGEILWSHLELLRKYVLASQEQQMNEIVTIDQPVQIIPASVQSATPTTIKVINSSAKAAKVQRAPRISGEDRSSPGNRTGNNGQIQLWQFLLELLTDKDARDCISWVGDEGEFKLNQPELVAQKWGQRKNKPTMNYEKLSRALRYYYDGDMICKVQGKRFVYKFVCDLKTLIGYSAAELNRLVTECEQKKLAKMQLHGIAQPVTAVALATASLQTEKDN
# Summary of the method: as §1
# ERG = molecular target: T4, ERG (Homo sapiens, UniProt P11308 1-479)
# T4 sequence: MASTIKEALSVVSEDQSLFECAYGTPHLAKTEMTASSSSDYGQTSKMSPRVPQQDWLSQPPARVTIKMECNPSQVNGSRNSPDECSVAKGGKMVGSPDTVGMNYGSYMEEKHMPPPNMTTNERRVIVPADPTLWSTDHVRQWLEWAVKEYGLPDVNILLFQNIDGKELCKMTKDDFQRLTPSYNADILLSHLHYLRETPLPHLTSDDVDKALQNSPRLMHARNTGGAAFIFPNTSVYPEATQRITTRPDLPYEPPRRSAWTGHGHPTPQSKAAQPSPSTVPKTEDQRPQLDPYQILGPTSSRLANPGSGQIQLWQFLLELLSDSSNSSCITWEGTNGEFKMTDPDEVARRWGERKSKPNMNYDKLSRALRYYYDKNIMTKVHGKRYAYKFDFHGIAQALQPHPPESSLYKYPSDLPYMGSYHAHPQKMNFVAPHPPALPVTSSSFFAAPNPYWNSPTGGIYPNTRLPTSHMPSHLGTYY
# Summary of the method: as §1
# ELF1 = ELF1 (Homo sapiens, UniProt P32519 1-619)
# ELF1, sequence (P32519 whole entry): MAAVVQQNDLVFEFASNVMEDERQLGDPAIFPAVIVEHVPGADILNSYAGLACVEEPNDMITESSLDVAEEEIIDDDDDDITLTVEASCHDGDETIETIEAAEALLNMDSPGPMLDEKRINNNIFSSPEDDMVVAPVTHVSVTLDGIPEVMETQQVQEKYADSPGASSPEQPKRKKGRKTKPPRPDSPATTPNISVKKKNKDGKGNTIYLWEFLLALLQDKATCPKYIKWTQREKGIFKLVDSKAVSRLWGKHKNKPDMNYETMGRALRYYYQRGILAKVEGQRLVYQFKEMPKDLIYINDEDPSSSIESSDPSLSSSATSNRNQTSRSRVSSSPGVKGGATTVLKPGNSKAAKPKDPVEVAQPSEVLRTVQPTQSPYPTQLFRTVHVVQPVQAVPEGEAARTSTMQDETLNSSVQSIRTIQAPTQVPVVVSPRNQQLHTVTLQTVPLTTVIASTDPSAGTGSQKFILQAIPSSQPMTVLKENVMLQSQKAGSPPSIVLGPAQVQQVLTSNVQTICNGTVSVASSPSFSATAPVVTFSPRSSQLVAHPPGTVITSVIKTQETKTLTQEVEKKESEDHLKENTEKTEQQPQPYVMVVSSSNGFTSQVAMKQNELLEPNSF
# Summary of the method: as §1
# EHF = molecular target: T5, EHF (Homo sapiens, UniProt Q9NZC4 1-300)
# T5 sequence: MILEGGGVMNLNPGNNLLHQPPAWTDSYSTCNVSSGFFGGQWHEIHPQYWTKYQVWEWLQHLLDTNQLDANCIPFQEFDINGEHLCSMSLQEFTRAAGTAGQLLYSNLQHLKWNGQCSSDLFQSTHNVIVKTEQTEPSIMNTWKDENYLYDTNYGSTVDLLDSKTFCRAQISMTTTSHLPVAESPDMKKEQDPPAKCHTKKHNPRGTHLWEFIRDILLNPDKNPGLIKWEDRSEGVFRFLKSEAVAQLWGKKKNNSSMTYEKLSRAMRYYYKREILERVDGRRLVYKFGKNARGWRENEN
# Summary of the method: as §1
# SPI1 = SPI1 (Homo sapiens, UniProt P17947 1-270)
# Summary of the method: as §1
# SPIB = SPIB (Homo sapiens, UniProt Q01892 1-262)
# SPIB, sequence (Q01892 whole entry): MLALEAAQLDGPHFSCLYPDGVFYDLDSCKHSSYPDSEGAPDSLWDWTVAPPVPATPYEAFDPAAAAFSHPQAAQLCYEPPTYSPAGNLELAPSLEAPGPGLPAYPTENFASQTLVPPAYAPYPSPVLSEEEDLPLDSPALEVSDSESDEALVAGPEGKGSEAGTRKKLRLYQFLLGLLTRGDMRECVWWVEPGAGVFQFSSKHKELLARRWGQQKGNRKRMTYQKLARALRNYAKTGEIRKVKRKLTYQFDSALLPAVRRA
# Summary of the method: as §1
# ELK3 = molecular target: T6, ELK3 (Homo sapiens, UniProt P41970 1-407)
# T6 sequence: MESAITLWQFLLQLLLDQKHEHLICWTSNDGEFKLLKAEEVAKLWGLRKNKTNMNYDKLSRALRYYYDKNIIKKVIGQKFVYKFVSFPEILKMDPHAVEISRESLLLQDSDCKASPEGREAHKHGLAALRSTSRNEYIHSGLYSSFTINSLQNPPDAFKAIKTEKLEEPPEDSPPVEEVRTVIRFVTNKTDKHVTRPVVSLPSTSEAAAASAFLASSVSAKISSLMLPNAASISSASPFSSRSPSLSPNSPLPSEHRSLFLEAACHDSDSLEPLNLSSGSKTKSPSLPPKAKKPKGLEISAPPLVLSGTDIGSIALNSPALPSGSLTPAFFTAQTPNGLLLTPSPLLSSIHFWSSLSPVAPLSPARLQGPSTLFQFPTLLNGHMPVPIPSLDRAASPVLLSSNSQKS
# Summary of the method: as §1
# FEV = molecular target: T7, FEV (Homo sapiens, UniProt Q99581 1-238)
# T7 sequence: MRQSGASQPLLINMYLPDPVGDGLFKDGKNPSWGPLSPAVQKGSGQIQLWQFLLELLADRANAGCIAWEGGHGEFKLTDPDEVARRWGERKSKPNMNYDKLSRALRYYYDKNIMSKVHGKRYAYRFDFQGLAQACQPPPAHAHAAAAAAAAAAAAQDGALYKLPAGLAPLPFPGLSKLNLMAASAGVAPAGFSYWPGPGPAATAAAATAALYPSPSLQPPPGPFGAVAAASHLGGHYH
# Summary of the method: as §1
# ETV5 = ETV5 (Homo sapiens, UniProt P41161 1-510)
# ETV5, sequence (P41161 whole entry): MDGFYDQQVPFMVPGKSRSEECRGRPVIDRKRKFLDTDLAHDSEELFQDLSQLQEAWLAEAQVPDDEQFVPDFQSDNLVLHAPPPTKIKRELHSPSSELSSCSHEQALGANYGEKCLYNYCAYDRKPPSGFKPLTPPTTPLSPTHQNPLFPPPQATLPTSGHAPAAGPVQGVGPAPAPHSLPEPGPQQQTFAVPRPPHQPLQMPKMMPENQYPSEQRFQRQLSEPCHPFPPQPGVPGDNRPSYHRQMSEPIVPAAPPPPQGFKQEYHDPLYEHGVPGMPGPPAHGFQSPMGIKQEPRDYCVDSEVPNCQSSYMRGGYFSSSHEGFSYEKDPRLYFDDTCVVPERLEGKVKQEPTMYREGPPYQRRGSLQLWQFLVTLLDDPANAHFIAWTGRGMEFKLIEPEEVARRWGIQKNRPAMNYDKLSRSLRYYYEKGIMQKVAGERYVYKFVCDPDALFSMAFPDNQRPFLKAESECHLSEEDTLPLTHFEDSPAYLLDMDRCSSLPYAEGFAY
# Summary of the method: as §1
# SPIC = molecular target: T8, SPIC (Homo sapiens, UniProt Q8N5J4 1-248)
# T8 sequence: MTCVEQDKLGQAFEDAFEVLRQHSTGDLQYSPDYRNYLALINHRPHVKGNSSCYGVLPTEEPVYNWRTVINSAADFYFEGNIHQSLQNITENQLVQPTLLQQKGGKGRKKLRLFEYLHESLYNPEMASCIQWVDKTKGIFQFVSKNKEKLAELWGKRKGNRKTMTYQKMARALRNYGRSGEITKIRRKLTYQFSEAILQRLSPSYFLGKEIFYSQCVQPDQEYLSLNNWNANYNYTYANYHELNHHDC
# Summary of the method: as §1
# ELF4 = ELF4 (Homo sapiens, UniProt Q99607 1-663)
# ELF4, sequence (Q99607 whole entry): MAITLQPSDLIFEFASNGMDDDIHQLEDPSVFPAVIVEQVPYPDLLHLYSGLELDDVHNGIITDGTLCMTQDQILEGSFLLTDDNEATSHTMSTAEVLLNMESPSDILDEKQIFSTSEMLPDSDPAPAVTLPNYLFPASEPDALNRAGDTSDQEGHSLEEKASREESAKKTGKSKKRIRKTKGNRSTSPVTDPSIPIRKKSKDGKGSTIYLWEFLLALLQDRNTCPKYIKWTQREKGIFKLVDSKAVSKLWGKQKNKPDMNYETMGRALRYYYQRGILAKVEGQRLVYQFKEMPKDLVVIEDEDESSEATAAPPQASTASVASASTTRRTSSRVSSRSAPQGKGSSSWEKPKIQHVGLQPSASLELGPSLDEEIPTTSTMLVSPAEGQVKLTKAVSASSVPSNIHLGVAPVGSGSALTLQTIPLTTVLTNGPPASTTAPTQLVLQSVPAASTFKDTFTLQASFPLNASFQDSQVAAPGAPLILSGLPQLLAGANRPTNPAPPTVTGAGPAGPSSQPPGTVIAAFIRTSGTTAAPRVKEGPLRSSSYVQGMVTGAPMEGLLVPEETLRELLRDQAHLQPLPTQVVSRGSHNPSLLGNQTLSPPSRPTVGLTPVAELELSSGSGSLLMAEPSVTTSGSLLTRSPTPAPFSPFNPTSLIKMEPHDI
# Summary of the method: as §1
# ELK4 = molecular target: T9, ELK4 (Homo sapiens, UniProt P28324-2 1-405)
# T9 sequence: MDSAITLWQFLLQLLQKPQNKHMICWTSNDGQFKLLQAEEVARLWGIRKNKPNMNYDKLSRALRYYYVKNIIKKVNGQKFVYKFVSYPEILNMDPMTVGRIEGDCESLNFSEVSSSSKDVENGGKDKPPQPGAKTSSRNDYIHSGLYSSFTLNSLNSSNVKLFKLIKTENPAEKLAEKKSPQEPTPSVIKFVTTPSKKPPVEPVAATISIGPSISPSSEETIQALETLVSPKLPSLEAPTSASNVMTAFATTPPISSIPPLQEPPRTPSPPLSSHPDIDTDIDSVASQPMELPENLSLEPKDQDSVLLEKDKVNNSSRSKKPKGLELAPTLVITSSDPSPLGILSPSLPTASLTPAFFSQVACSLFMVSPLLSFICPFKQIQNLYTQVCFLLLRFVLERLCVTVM
# Summary of the method: as §1
# ETV2 = molecular target: T10, ETV2 (Homo sapiens, UniProt O00321 1-342)
# T10 sequence: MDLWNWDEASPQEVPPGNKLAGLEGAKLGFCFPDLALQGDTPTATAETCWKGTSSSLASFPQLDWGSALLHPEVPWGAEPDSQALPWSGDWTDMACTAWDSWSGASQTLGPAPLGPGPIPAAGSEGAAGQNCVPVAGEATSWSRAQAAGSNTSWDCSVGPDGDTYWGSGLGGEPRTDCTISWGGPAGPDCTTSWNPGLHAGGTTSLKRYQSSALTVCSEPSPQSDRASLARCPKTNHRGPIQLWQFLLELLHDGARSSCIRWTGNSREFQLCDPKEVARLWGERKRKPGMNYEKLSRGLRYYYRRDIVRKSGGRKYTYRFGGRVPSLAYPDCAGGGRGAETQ
# Summary of the method: as §1
# ELF3 = molecular target: T11, ELF3 (Homo sapiens, UniProt P78545 1-371)
# T11 sequence: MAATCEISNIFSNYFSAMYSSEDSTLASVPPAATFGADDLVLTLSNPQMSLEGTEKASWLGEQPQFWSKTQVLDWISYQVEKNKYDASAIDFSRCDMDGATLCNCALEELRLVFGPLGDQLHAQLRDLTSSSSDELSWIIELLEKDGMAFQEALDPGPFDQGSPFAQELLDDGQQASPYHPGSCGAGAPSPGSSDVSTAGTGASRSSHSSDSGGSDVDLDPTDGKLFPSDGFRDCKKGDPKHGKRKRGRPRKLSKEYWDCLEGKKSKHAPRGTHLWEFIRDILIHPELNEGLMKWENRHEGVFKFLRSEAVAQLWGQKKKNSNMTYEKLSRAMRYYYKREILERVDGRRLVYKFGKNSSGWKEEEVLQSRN
# Summary of the method: as §1
# ETV1 = ETV1 (Homo sapiens, UniProt P50549 1-477)
# ETV1, sequence (P50549 whole entry): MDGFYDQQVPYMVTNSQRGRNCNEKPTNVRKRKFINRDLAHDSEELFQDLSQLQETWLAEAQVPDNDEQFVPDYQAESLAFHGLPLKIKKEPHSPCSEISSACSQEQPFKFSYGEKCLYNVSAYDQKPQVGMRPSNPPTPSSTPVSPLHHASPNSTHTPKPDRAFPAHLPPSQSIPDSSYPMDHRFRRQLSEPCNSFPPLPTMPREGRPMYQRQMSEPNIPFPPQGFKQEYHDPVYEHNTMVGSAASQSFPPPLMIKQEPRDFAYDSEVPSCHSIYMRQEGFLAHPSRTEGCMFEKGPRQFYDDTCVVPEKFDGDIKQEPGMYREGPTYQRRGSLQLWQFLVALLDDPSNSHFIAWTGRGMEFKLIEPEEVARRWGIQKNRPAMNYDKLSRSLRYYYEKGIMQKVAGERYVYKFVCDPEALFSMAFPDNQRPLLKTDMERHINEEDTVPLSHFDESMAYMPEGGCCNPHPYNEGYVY
# Summary of the method: as §1
Sequence,binding signal (FLI1),binding signal (ELK1),binding signal (GABPA),binding signal (ERG),binding signal (ELF1),binding signal (EHF),binding signal (SPI1),binding signal (SPIB),binding signal (ELK3),binding signal (FEV),binding signal (ETV5),binding signal (SPIC),binding signal (ELF4),binding signal (ELK4),binding signal (ETV2),binding signal (ELF3),binding signal (ETV1)
CAATGC,"1.21 fold enrichment (6-mer frequency, TF over GST control)","1.23 fold enrichment (6-mer frequency, TF over GST control)","1.21 fold enrichment (6-mer frequency, TF over GST control)","1.12 fold enrichment (6-mer frequency, TF over GST control)","1.21 fold enrichment (6-mer frequency, TF over GST control)","1.17 fold enrichment (6-mer frequency, TF over GST control)","1.12 fold enrichment (6-mer frequency, TF over GST control)","1.32 fold enrichment (6-mer frequency, TF over GST control)","1.21 fold enrichment (6-mer frequency, TF over GST control)","1.16 fold enrichment (6-mer frequency, TF over GST control)","1.22 fold enrichment (6-mer frequency, TF over GST control)","1.12 fold enrichment (6-mer frequency, TF over GST control)","1.3 fold enrichment (6-mer frequency, TF over GST control)","1.21 fold enrichment (6-mer frequency, TF over GST control)","1.21 fold enrichment (6-mer frequency, TF over GST control)","1.22 fold enrichment (6-mer frequency, TF over GST control)","1.12 fold enrichment (6-mer frequency, TF over GST control)"
ACCCAC,"1.28 fold enrichment (6-mer frequency, TF over GST control)","1.24 fold enrichment (6-mer frequency, TF over GST control)","1.35 fold enrichment (6-mer frequency, TF over GST control)","1.1 fold enrichment (6-mer frequency, TF over GST control)","1.13 fold enrichment (6-mer frequency, TF over GST control)","1.21 fold enrichment (6-mer frequency, TF over GST control)","1.18 fold enrichment (6-mer frequency, TF over GST control)","1.07 fold enrichment (6-mer frequency, TF over GST control)","1.24 fold enrichment (6-mer frequency, TF over GST control)","1.22 fold enrichment (6-mer frequency, TF over GST control)","1.15 fold enrichment (6-mer frequency, TF over GST control)","1.23 fold enrichment (6-mer frequency, TF over GST control)","1.23 fold enrichment (6-mer frequency, TF over GST control)","1.21 fold enrichment (6-mer frequency, TF over GST control)","1.19 fold enrichment (6-mer frequency, TF over GST control)","1.33 fold enrichment (6-mer frequency, TF over GST control)","1.17 fold enrichment (6-mer frequency, TF over GST control)"
